# In PubChem BioAssay (NCI):
# The panel holds about 83,000 compounds, 20% with a hit somewhere; the sample as a whole holds those more often.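 Values shown are percent growth following 48 h exposure of cells in 96-well plates to a single concentration of compound; below 10 was considered active.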 Unmarked numbers belong to inactive results. Active and inactive are the calls of the source.
# Assays:
# Experiment in all cases: NCI-60 one-dose screen, 48 h (100 = growth as untreated, 0 = no growth, -100 = all killed)
# Settings in all cases: 10 µM unless noted
# [1] = system: NCI-H23 lung
# [2] = system: NCI-H226 lung
# [3] = system: NCI-H322M lung
# [4] = system: HOP-62 NSCLC
# [5] = system: NCI-H460 lung
# [6] = system: HOP-92 NSCLC
# [7] = system: NCI-H522 lung
# [8] = system: A549/ATCC NSCLC
# [9] = system: 786-0 renal
# [10] = system: COLO 205 colon
# [11] = system: DU-145 prostate
# [12] = system: K-562 leukemia
# [13] = system: MALME-3M melanoma
# [14] = system: MDA-MB-231 breast
# [15] = system: RXF 393 renal
# [16] = system: SF-268 CNS
# [17] = system: SF-295 CNS
# [18] = system: SF-539 CNS
# [19] = system: UACC-257 melanoma
# [20] = system: M14 melanoma
SMILES,growth [1],growth [2],growth [3] [%],growth [4],growth [5],growth [6],growth [7],growth [8],growth [9],growth [10],growth [11],growth [12],growth [13],growth [14],growth [15],growth [16] [%],growth [17] [%],growth [18],growth [19],growth [20]
COc1ccc(C(=O)c2cc3c(N)c(C(=O)Nc4ccccc4)sc3nc2C)cc1,36.1%,65.3%,63,44.8%,6.22% (active),82.2%,9.62% (active),31.1%,46.4%,7.64% (active),17.7%,8.08% (active),62.7%,23.3%,-2.82% (active),51.4,26.9,-5.08% (active),70.7%,13.1%
CC1CCN(C(=S)SCC(=O)NC(=O)c2ccccc2)CC1,102%,109%,105,96.7%,110%,107%,83.3%,105%,103%,104%,107%,97.1%,95.5%,117%,136%,100,105,99.2%,102%,–
Nc1nc(N)c(N=Nc2ccccc2)c(-c2ccccc2)n1,65.4%,55.4%,70.1,46.9%,48.7%,38.8%,49.2%,63.8%,60.7%,65.8%,76.8%,77.1%,77.4%,49.9%,24.9%,58,54.2,47.4%,90.8%,–
CN(Cc1cc(Br)cc(Br)c1O)Cc1cc(Br)cc(Br)c1O,36.9%,52%,26.4,30.9%,19.1%,32.3%,3.36% (active),36.8%,39.9%,84%,54.8%,21.3%,73.2%,39.6%,55.4%,45.3,32.1,39.5%,46.8%,–
O=C1NC(=O)/C(=C/c2c(-c3ccccc3)nc3sc(COc4ccccc4)nn23)S1,86%,93.5%,96,102%,102%,66.4%,83.6%,96.6%,81.6%,132%,105%,82.6%,102%,73.3%,112%,106,94.3,103%,104%,–
C/C=C(\C)C(=O)N[C@H]1C(O)C[C@]2(C)C3CC[C@@]4(C)C(CC[C@@H]4C(C)N(C)C)C3CCC2C1O (some centres undefined),68.7%,115%,65.2,86.8%,30.7%,46.6%,90.6%,81.6%,68.4%,29.4%,74.6%,0.455% (active),17.1%,65.2%,81%,13.6,105,7.02% (active),14.6%,–
COc1ccc(-c2n[nH]c(=O)c3nc(NC(=S)Nc4ccc(Oc5ccccc5)cc4)sc23)cc1,99.7%,95.5%,101,91%,101%,90.1%,68.9%,86.7%,102%,113%,102%,89.3%,110%,84%,104%,102,102,105%,79.7%,–
CCN1CCN(CCNc2nccc(-c3c(-c4ccc(F)c(OC)c4)nc4sccn34)n2)S1(=O)=O,78.2%,109%,83.4,87.7%,56.1%,54.4%,63%,73.3%,102%,62.3%,84.1%,54.4%,-7.64% (active),50.8%,45%,79,90.5,99.1%,30.7%,20.7%
COc1cccc(/C=C/C(=O)c2cc3c(N)c(C(=O)Nc4cccc5ccccc45)sc3nc2C)c1,28.4%,36.4%,41.1,25%,-0.349% (active),68.8%,12%,20.3%,3.42% (active),33.9%,7.62% (active),10.4%,33.5%,-3.88% (active),-31.6% (active),15.3,15.5,-67.3% (active),61.7%,2.46% (active)
c1ccc(CCNc2c3ccccc3nc3ccccc23)cc1,38.6%,56.3%,46.6,55.1%,15.3%,-1.55% (active),39.8%,32.7%,38.1%,21.2%,37.9%,25%,57.1%,43.3%,35.3%,66.5,34.9,28.1%,55.2%,–
CC(=O)Oc1ccc(OC(C)=O)c2ccccc12,95.6%,74.9%,106,90.2%,107%,-88.6% (active),61.6%,98.7%,107%,112%,116%,49.6%,107%,-45.5% (active),87.1%,87.5,105,99.9%,78.1%,–
CS(=O)(=O)c1ccc(NC(=O)c2ccccc2)nc1,108%,103%,111,95.6%,105%,106%,68.9%,96.3%,99.1%,128%,108%,100%,108%,99.1%,106%,107,106,104%,95.6%,–
Cn1cc(-c2csc(-c3cn(CCCN4CCOCC4)c4ccccc34)n2)c2cccnc21,88.3%,75.7%,95.6,97.4%,88.5%,67.7%,67.9%,79.3%,74.4%,73.9%,97.9%,26.2%,108%,76.5%,65.7%,91.7,79.5,89.4%,89.3%,–
CCCCNC(=O)c1cc([N+](=O)[O-])cc(C2CCCCC2)c1O,8.28% (active),29.5%,55.3,57.7%,30%,-13.6% (active),25.4%,32%,40.7%,56.4%,57.6%,28.2%,1.91% (active),31.4%,42%,43.9,15.9,47.9%,24.6%,44.4%
CO[C@H](C(=O)[C@@H](O)[C@@H](C)O)[C@@H]1Cc2cc3cc(O[C@H]4C[C@@H](O[C@H]5C[C@@H](O)[C@H](O)C(C)O5)[C@H](O)C(C)(O)O4)cc(O)c3c(O)c2C(=O)[C@H]1O[C@H]1C[C@@H](O[C@H]2C[C@@H](O[C@H]3C[C@@H](OC)[C@H](O)C(C)O3)[C@@H](O)C(C)O2)[C@H](O)C(C)O1 (some centres undefined),16.4%,-29.7% (active),21.1,1.64% (active),12.9%,25.2%,-17.6% (active),6.26% (active),26.6%,-42.4% (active),17.5%,29.9%,-11.4% (active),25.1%,-35.1% (active),34.8,14.4,9.92% (active),-16% (active),–
